Source: PubChem BioAssay
TGFb SMAD3 inh: blocks TGF-b signaling; AID 588855; Potency, µM (top dose mostly 46.1 µM), actives largely listed as inhibitors; HepG2 CAGA-GFP TGF-b/SMAD3 reporter, GFP fluorescence, 18 h; TGF-beta stimulated, 500 pg/mL final; hit rate 1.2% among 410,000; note: nearly all actives have a fitted effect of over 65% in size
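HEPG2 CAGA-GFP reporter cells (1000/well, DMEM with 1% FBS) received compounds, then recombinant TGF-beta at 500 pg/mL final for 18 hours at 37 degrees C. Per-cell GFP summed per well was normalised to unstimulated and stimulated DMSO controls before curve fitting.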
ATXN viability: viability counter-screen for ATXN expression inhibitors; Potency, µM (series often up to 56.7 µM), usual class: cytotoxic; hit rate 0.49% among 400,000; S2 cells (HEK-293 line with an ATXN2-luciferase reporter) viability, CellTiter-Fluor protease fluorescence, 24 h; note: nearly all actives have a fitted effect of over 40% in size
ATXN2 expr inh: inhibitors of ATXN2 expression; hit rate 0.72% among 360,000; AID 1745845; HEK-293 ATXN2-luciferase reporter, luminescence, 24 h; Potency, µM (series often up to 57 µM), actives largely listed as inhibitors; note: nearly all actives have a fitted effect of over 55% in size
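qHTS (up to 57 uM final) was run with 24 h compound exposure of reporter cells at 37 °C. Each well was multiplexed: SteadyGlo luminescence measured ATXN2-luciferase expression after a fluorogenic Gly-Phe-AFC viability readout (25 uM final).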
HepG2 tox: HepG2 cytotoxicity, counter-screen for TGF-b inhibitors. HepG2 CAGA-GFP viability, ATP luminescence, 18 h. Potency, µM (titrated, usually from 46.1 µM), usual class: cytotoxic. hit rate 0.76% among 410,000
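CellTiter-Glo luminescence gave cytotoxicity after 18 hours at 37 degrees C. The cells were HepG2 CAGA-GFP in 1% FBS DMEM, stimulated with 500 pg/mL TGF-beta after compound addition. %Activity was normalised to no-cell wells (complete cell-killing) and DMSO (no toxicity), and curves were fitted and classified.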
Each line names hits and unclear results; the compound was inactive in the other large screens. Shown are actives, neighbours in structure and some others; about 2.3% of the full set was active somewhere. Calls come from the whole dose curve; as a rule, active = well fitted curve in the direction sought with a large enough effect; inconclusive = small, poorly fitted or top-dose-only effect, or another doubt; inactive = no such curve, though single readings can be large; an effect the other way counts as inactive or inconclusive.

C/C=C1\NC(=O)[C@H]2CSSCC/C=C/[C@H](CC(=O)N[C@H](C(C)C)C(=O)N2)OC(=O)C(C(C)C)NC1=O (stereo partly drawn)	ATXN viability 4.47µM (no result: TGFb SMAD3 inh, ATXN2 expr inh, HepG2 tox)
Cc1ccc(-c2ccnc(-n3ncc(C(=O)NCCN4CCOCC4)c3C3CC3)n2)o1	none (no result: TGFb SMAD3 inh, ATXN2 expr inh, HepG2 tox)
COc1ccccc1NC(=O)CN1CCOCC1	HepG2 tox 7.94µM
Cc1ccc(-c2nc3sc(CCNS(=O)(=O)c4cc(F)ccc4F)c(C)n3n2)cc1	TGFb SMAD3 inh 6.3µM (no result: ATXN viability, ATXN2 expr inh)
Cc1ccccc1NC(=O)COC(=O)c1cccc(S(=O)(=O)N2CCCCC2)c1	none
Cc1ccc(C(=O)NC(=S)N2CCCC2)cc1	none
COC1=C(Nc2ccccc2)C(=O)c2ccccc2C1=O	TGFb SMAD3 inh 16µM, ATXN viability inconclusive
CCCCCCc1cc2cc(C(=O)NCc3ccccc3)c(=N)oc2cc1O	none
COc1cccc(CC(=O)OCC(=O)NCCc2ccc(F)cc2)c1	none
Cc1ccc(NC(=O)Cc2ccc(Cl)c(Cl)c2)cc1S(=O)(=O)N(C)C	TGFb SMAD3 inh inconclusive
CC(=O)Nc1cccc(NC(=O)Nc2cccc(F)c2)c1	TGFb SMAD3 inh inconclusive (no result: ATXN2 expr inh)
COc1cc2c(c(OC)c1OC)-c1c(cc3c(c1OC)OCO3)C[C@@H](C)[C@](C)(O)C2	none (no result: TGFb SMAD3 inh, ATXN2 expr inh, HepG2 tox)
CC1CCN(C(=O)C(C)OC(=O)c2ccc(S(C)(=O)=O)c([N+](=O)[O-])c2)CC1 (stereo not drawn)	TGFb SMAD3 inh 10µM (no result: ATXN viability, ATXN2 expr inh)
S=C(NCc1ccco1)N/N=C/c1ccc(Cl)cc1	TGFb SMAD3 inh 13µM
Cc1ccc(S(=O)(=O)N2CCCCC2)cc1NC(=O)COC(=O)c1cccc(O)c1	HepG2 tox 11µM (no result: ATXN2 expr inh)
Cc1c(C#N)c(NC(=O)COC(=O)c2cc(Cl)c3c(c2)OCCCO3)n(Cc2ccco2)c1C	none (no result: ATXN viability, ATXN2 expr inh)
NC(=O)c1ccc(Oc2cccc3cccnc23)c([N+](=O)[O-])c1	none
O=C(NCCc1ccccc1Cl)c1ccc(Cn2c(=O)c3cccn3c3cccnc32)cc1	TGFb SMAD3 inh inconclusive, HepG2 tox 10µM (no result: ATXN viability, ATXN2 expr inh)
CN(C)CCOCCOc1ccc(Cl)cc1C(C)(C)C	none
CCCCNc1c(-c2ccc(OC)c(SC(C)CC)c2)nc2cnccn12 (stereo not drawn)	TGFb SMAD3 inh inconclusive, ATXN2 expr inh inconclusive (no result: ATXN viability)
CC(=O)c1ccc(-c2cc(F)cc3c2OC(CNC(=O)Cc2cn4ccsc4n2)C3)s1 (stereo not drawn)	none (no result: TGFb SMAD3 inh, ATXN2 expr inh, HepG2 tox)
CC1CC=CC2C1C(=O)N(Cc1ccccc1)C2c1ccc(C(F)(F)F)cc1 (stereo not drawn)	TGFb SMAD3 inh inconclusive (no result: ATXN viability, ATXN2 expr inh)
Cc1ccccc1OCC(=O)NCC(C)NC(=O)COc1ccccc1C (stereo not drawn)	none (no result: ATXN viability, ATXN2 expr inh)
O=C(CCNc1ccc(Cc2ccncc2)cc1)c1cccc([N+](=O)[O-])c1	none
CC(=O)Nc1cc2cc(NS(=O)(=O)c3ccc(Cl)cc3)ccc2oc1=O	HepG2 tox 0.2µM
CCCCCCc1cc2cc(S(=O)(=O)c3ccc(Cl)cc3)c(=O)oc2cc1O	TGFb SMAD3 inh 11µM, ATXN2 expr inh inconclusive (no result: ATXN viability)
C=CS(=O)(=O)c1c2cc(OC)ccc2nc2ccc(OC)cc12	TGFb SMAD3 inh inconclusive, ATXN2 expr inh inconclusive, HepG2 tox 14µM (no result: ATXN viability)
Cc1nc2ccccc2nc1-c1csc(-c2ccccc2)n1	TGFb SMAD3 inh inconclusive (no result: ATXN viability, ATXN2 expr inh)
C[C@@H](NC(=O)/C(C#N)=C/c1ccc(O)c(O)c1)c1ccccc1	ATXN viability inconclusive
O=C(OC(C(=O)N1CCOCC1)c1ccccc1)c1c2c(nc3ccccc13)CCCC2 (stereo not drawn)	none (no result: ATXN viability, ATXN2 expr inh)
Cc1nn2c3ccccc3nc2c2ccccc12	TGFb SMAD3 inh inconclusive, HepG2 tox 16µM
Cc1ccc(NS(=O)(=O)c2ccc(-c3cc(C)no3)cc2)c(C)c1	TGFb SMAD3 inh 13µM (no result: ATXN viability, ATXN2 expr inh)
CN1CCN(C(=O)/C=C/c2ccc([N+](=O)[O-])o2)CC1	TGFb SMAD3 inh 11µM (no result: ATXN viability, ATXN2 expr inh)
CCC(=O)N[C@@H]1c2ccccc2C2(CCN(Cc3ccccn3)CC2)[C@H]1OC	none (no result: TGFb SMAD3 inh, ATXN2 expr inh, HepG2 tox)
CCc1ccc(C2c3c(-c4cc(C)ccc4O)n[nH]c3C(=O)N2Cc2cccnc2)cc1 (stereo not drawn)	TGFb SMAD3 inh inconclusive, ATXN2 expr inh inconclusive, HepG2 tox 20µM (no result: ATXN viability)
COc1cccc(-c2ccnc(-n3ncc(C(=O)NCC4(N5CCCCC5)CCCC4)c3C)n2)c1	none (no result: TGFb SMAD3 inh, ATXN2 expr inh, HepG2 tox)
C[C@H]1C=CC(=O)C[C@H]1c1c(F)cccc1Cl	none (no result: ATXN viability, ATXN2 expr inh)
CC(=O)NC(c1cccs1)c1cc(F)c2cccnc2c1O (stereo not drawn)	TGFb SMAD3 inh inconclusive, ATXN viability 4µM, ATXN2 expr inh inconclusive
C[C@@H](NC(=O)Cn1cnc2c(OCc3ccccc3)ncnc21)c1cccc2ccccc12	TGFb SMAD3 inh inconclusive, ATXN viability inconclusive
O=C(c1cc2ccccc2[nH]1)c1cc2cc(O)ccc2[nH]1	TGFb SMAD3 inh inconclusive (no result: ATXN viability, ATXN2 expr inh)
Cc1cnc(SCc2ccccn2)nc1C1CCCN(C(=O)c2cc3ccccc3oc2=O)C1 (stereo not drawn)	none (no result: TGFb SMAD3 inh, ATXN2 expr inh, HepG2 tox)
O=C1NC(=O)C(=Cc2ccc(-c3ccc(F)cc3O)o2)S1	none (no result: TGFb SMAD3 inh, ATXN viability, HepG2 tox)
COC1=C(Nc2ccc(C)cc2)C(=O)c2ccccc2C1=O	TGFb SMAD3 inh inconclusive, ATXN viability inconclusive
CCCCCCOC(=O)NC(=N)c1ccc(NCc2nc3cc(C(=O)N(CCC(=O)OCC)c4ccccn4)ccc3n2C)cc1	ATXN viability 32µM, ATXN2 expr inh 32µM (no result: TGFb SMAD3 inh, HepG2 tox)
